Experimental data as given in PubChem BioAssay (NCI).
Compounds without any hit were thinned out: in the full panel of roughly 83,000, 20% have a hit.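 Negative percent growth values reflect cell death: -40 means 40% of the cells present at the start died, and -100 means all died.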 Unmarked numbers belong to inactive results. Active and inactive are the calls of the source.

test system: HOP-62 NSCLC; assay: NCI-60 one-dose screen, 48 h (100 = growth as untreated, 0 = no growth, -100 = all killed); settings: 10 µM unless noted
Method: Growth inhibition of the HOP-62 human Non-Small Cell Lung tumor cell line is measured as a screen for anti-cancer activity. Cells are grown in 96 well plates and exposed to the test compound for 48 hours. Compounds are tested at a single concentration, which is 10^-5 M for most compounds. The reported endpoint is percent growth (GI% or GIPRCNT), where numbers from 0 - 100% represent growth inhibition, and numbers from -100% - 0 represent cell death. For example, a value of 40 represents 60% growth inhibition. A value of 0 means no net growth occurred over the course of the experiment. A value of -40 indicates 40% of cells at the beginning of the experiment died by the end of the experiment. A value of -100 means all cells are dead at the end of the experiment.
NCI-60 Human Tumor Cell Lines Screen was performed using the standard one-dose NCI protocol, which is described in more detail at https://dtp.cancer.gov/discovery_development/nci-60/default.htm.
Compounds with GIPRCNT values below 10 were considered active. Activity score was based on GIPRCNT using the following formula: […]
Score is 0 for GIPRCNT values of 100 or above, 50 for GIPRCNT values of 0, and 100 for GIPRCNT values of -100.

Compound | growth
O=C(O)CS(=O)c1ccc(Cl)cc1 (stereo not given) | 101%
C/C=C(/C)C(=O)OC1C=C(CO)C(=O)C(OC(=O)C(C)(O)C(C)Cl)C1C(C)C (stereo not given) | -1.29% (active)
CC(C)(CNC1CCCCC1)OC(=O)c1ccccc1 | 102%
CCCNC(=O)Oc1ccc(/C(=C(/C)Cc2ccc(OC)cc2)c2ccc(OCCN3CCCC3)cc2)cc1 | 76.8%
COc1cc2oc(-c3ccc(NC(=O)c4ccccc4)cc3)cc(=O)c2c(OC)c1OC | 90.3%
O=c1c2c(c3ccccc3n1-c1ccccc1)NC(=S)NC2c1ccc(Cl)cc1 (stereo not given) | 29.3%
O=C(C(=O)N1CCOCC1)c1ccc(O[C@H]2O[C@H](CO)[C@@H](O)[C@H](O)[C@@H]2O)cc1 | 111%
O=C1C(Cl)=C(SC2=NCCN2)C(=O)c2ccccc21 | 98.8%
O=CN/N=C/c1ccc(Cl)c([N+](=O)[O-])c1 | 20.8%
O=C1CSC(c2ccccc2Cl)N1c1nnc(-c2ccncc2)o1 (stereo not given) | 90.2%
Br/C(=N\Nc1nn[nH]n1)c1ccccc1 | 98%
O=C(Nc1cccc(Cn2c(=O)[nH]c3ccc(Oc4ncccn4)cc3c2=O)c1)c1cccc(F)c1 | 79%
COc1cc(C(=O)Nc2ccc(N(C)C)cc2)cc(OC)c1OC | 94.2%
CC(=O)/C(=C\c1c(-c2ccccc2)[nH]c2ccccc12)S(=O)(=O)c1ccccc1 | 6.39% (active)
CCCCCCCCC(=O)Nc1ccc(O)cc1 | 99.3%
Cc1ncc(C(=O)Nc2ccc(CN3CCN(C)CC3)c(C(F)(F)F)c2)cc1C#Cc1c(N)ncc2ccc(F)cc12 | 15.9%
O=C(CBr)OCc1ccc([N+](=O)[O-])o1 | 96.8%
CC([C@H]1CC=C2C3CCC4=C[C@@H](N(C)C)CC[C@]4(C)C3CC[C@@]21C)N(C)C (stereo not given in full) | -19.4% (active)
CCOc1ccc(Br)cc1/C=C(\C#N)c1ccc([N+](=O)[O-])cc1 | 22.1%
COc1ccc(-c2nc(SCC(C)C)nc(Nc3ccc(C)cc3)c2C#N)cc1 | 88.5%

Compound | growth
C[C@]12CC[C@H]3[C@@H](CC[C@H]4C[C@@H](O)CC[C@@]43C)[C@@H]1CC(=O)C2 | 96.8%
CCN(CCO)CCNc1ccc(C)c2sc3cc(OC)ccc3c(=O)c12 | 62%
CC(O)CN(CCO)CCN(CCO)CC(C)O (stereo not given) | 110%
CCCCCCCCCCCCCCCCNC(=S)N/N=C/c1ccc(O)cc1O | 83.1%
CCCCCCCCCC(C)NC(=O)CCl (stereo not given) | 102%
O=C(NCCCl)Nc1nccnc1OCc1ccc(F)cc1 | 91.4%
COC(=O)c1c[n+]([O-])ccc1OC | 97.1%
COc1ccc(/C=C2\CCCC3=C2N=C2SC=NN2C3c2ccc(OC)c(OC)c2)cc1OC (stereo not given) | 35.3%
COc1ccccc1CNCCCN1C(=O)c2ccc3c4c(ccc(c24)C1=O)C(=O)N(CCCNCc1ccccc1OC)C3=O | -35.9% (active)
COC(=O)CC(=O)C(=O)OC | 103%
CCOC(=O)/C(C#N)=C(/CC)OCC | 104%
CC(=O)Nc1ccc(S(=O)(=O)Cl)cc1 | 102%
C=CC1CN2CCC1CC2C(O)c1ccnc2ccc(OC)cc12 (stereo not given) | 79.8%
O=P(OCCCl)(OCCCl)C(O)c1ccccc1Cl (stereo not given) | 96.2%
Cc1c([C@H](C(Cl)Cl)[C@H](O)[C@H]2C[C@H](C)C(=O)O2)ccc2c1C(=O)[C@H]1[C@H]2C[C@@H](Br)[C@@]23O[C@@H](CO[C@H]2O)CC13C (stereo not given in full) | 49.8%
CN1C(=O)C(=Cc2coc3ccc(Br)cc3c2=O)C(=O)N(C)C1=O | 94.5%
COC(=O)C(Cc1cnc[nH]1)N1CC(=O)N2[C@@H](c3ccccc3)SC[C@H]2C1=O (stereo not given in full) | 114%
O=C(O)c1ccc(Br)nc1 | 91.6%
COc1cc(OC)c(/C=C/c2ccc3ccccc3[n+]2C)c(OC)c1 | 28.4%
CCOC(=O)C(C)C(C)(O)c1ccccc1 (stereo not given) | 109%
